Results as given in the supplement of paper PMC8269313.
Counter-ions that a name gives are not always drawn.

System: 4T1
Assay: % inhibition of 4T1 cell number vs DMSO control; higher = stronger growth inhibition
Settings: 1 µM, 3 days
How it was run: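 In 96-well imaging plates whose edge wells went unused, 3000 4T1-H2B-GFP mouse breast cancer cells per well were seeded in 2% FBS medium onto plastic, denuded lung matrix, mCAF1 fibroblast-derived matrix, Matrigel (15 μg/mL) or 0.2% gelatin. Sixteen hours on, kinase inhibitors went in at 1 μM final for 3 days before formalin fixation, DAPI staining and imaging on an INCell Analyzer 2200. Counting of GFP-positive nuclei gave cell numbers, from which percent inhibition relative to control was derived.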

[1] = substrate: lung fibroblast-derived matrix
[2] = substrate: mCAF1 fibroblast-derived matrix

Row | SMILES | % inhibition of 4T1 cell number (substrate: Matrigel) [%] | % inhibition of 4T1 cell number (substrate: gelatin) [%] | % inhibition of 4T1 cell number [1] [%] | % inhibition of 4T1 cell number [2] [%] | % inhibition of 4T1 cell number (substrate: plastic) [%]
1 | O=C(c1ccccc1)c1ccc(N2CCOCC2)cc1O [DNA-PK Inhibitor V] | 58 | 77.4 | -6.09 | 54.5 | 92.7
2 | O=c1cc(N2CCOCC2)oc2c(-c3ccccc3)cccc12 | -14.7 | -77.3 | 28.2 | 17.4 | -56.8
3 | C[C@@H](N)C1CCC(C(=O)Nc2ccncc2)CC1 (stereo not given in full) | -13.2 | -4.77 | -5.27 | 9.93 | -47.5
4 | O=C(Nc1cc(C(F)(F)F)cc(C(F)(F)F)c1)c1cc(Cl)ccc1O [IKK-2 Inhibitor V] | 91.1 | 90.6 | 80.7 | 82.9 | 94.5
5 | O=S(=O)(NCCNC/C=C/c1ccc(Br)cc1)c1cccc2cnccc12 [H-89, Dihydrochloride] | -2.21 | 25.6 | -2.1 | 36 | -37.5
6 | OCC(O)CCO/N=C1\C(c2c(O)[nH]c3ccccc23)=Nc2ccccc21 (stereo not given) [Indirubin Derivative E804] | -31.7 | 0.993 | -5.02 | 85.4 | 67.7
7 | CC[C@@H](CO)Nc1nc(NCc2ccc(-c3ccccn3)cc2)c2ncn(C(C)C)c2n1 [CR8, (S)-Isomer] | 99.4 | 98.9 | 60.2 | 95.8 | 96.5
8 | C[S+]([O-])c1ccc(-c2nc(-c3ccc(F)cc3)c(-c3ccncc3)[nH]2)cc1 (stereo not given) | 28.8 | 44.4 | 99.2 | 14.9 | 23.3
9 | O=C1NC(=O)C(c2c[nH]c3ccccc23)=C1c1c[nH]c2ccccc12 [Bisindolylmaleimide IV] | 24.5 | -65.7 | 47.8 | 17.1 | -20.6
10 | O=C(Nc1ccncc1)Nc1c(Cl)cc(Cl)cc1Cl [Rho Kinase Inhibitor II] | -9.94 | -2.18 | -4.7 | -19.5 | -18.6
11 | Cc1cc(Nc2nc(-c3ccccc3)nc3ccccc23)n[nH]1 [GSK-3 Inhibitor XIII] | -21.7 | -25.8 | -19 | 62.3 | -14.5
12 | Oc1cccc(-c2nc(N3CCOCC3)c3oc4ncccc4c3n2)c1 | 22.6 | 4.53 | -18.2 | 70.3 | -7.68
13 | Nc1[nH]nc2nnc(-c3c(-c4ccccc4)nn4ccccc34)cc12 | -37.8 | -5.47 | -14.3 | 1.41 | -58.3
14 | Nc1nc(Nc2ccc(S(N)(=O)=O)cc2)nn1C(=S)Nc1c(F)cccc1F [Cdk1/2 Inhibitor III] | 90.1 | 90 | 1.23 | 97.8 | 95.5
15 | Nc1n[nH]c(N)c1N=Nc1ccc(O)cc1 [Cdk9 Inhibitor II] | 11 | 10.5 | -8.89 | -4.98 | 12
16 | c1ccc2c(-c3ccncc3)c[nH]c2c1 [Rho Kinase Inhibitor III, Rockout] | -26.4 | -33.3 | -7.01 | 37.7 | -78.9
17 | COc1nccc(-c2c(-c3ccc(F)cc3)ncn2C2CCC(O)CC2)n1 (stereo not given) | 46.2 | 34.2 | -8.71 | -18.3 | 19.8
18 | CC(C)[C@H](CO)Nc1nc(Nc2cccc(Cl)c2)c2ncn(C(C)C)c2n1 [Purvalanol A] | -8.87 | 15.8 | 83.6 | 40.3 | -20.5
19 | COc1cc2ncnc(Nc3cccc(O)c3)c2cc1OC [WHI-P180, Hydrochloride] | 35.6 | 65.6 | 9.03 | -4.63 | 37.6
20 | NC(=O)Nc1sc(-c2ccccc2)cc1C(N)=O [IKK-2 Inhibitor VI] | -32 | -1.17 | -16 | 28.5 | -60
21 | CCCCn1c2ccc(O)cc2c2c3c(c(-c4ccccc4Cl)cc21)C(=O)NC3=O [Wee1 Inhibitor II] | 52.6 | 63 | 15.6 | 4.43 | 57.9
22 | O=C1NC(=O)/C(=C/c2ccc3c(c2)OC(F)(F)O3)S1 [PI 3-Kg Inhibitor II] | 27.2 | 11.1 | 39.7 | 5.87 | 37.8
23 | NCCCn1cc(C2=C(c3c[nH]c4ccccc34)C(=O)NC2=O)c2ccccc21 [Bisindolylmaleimide III, Hydrochloride] | 50.6 | 46.1 | 12.7 | -60.9 | 37.2
24 | NC(N)=NCCNS(=O)(=O)c1cccc2cnccc12 [HA 1004, Dihydrochloride] | -14.8 | -0.694 | -2.73 | -8.89 | -48.5
25 | COc1ccc2c(c1)c1c3c(c4c5ccccc5n(C)c4c1n2CC(O)CN(C)C)C(=O)NC3=O (stereo not given) | -13 | -19 | -1 | 17.9 | -42.9
26 | CCN(CC)C(=O)c1ccc(Nc2nc(OCC3CCCCC3)c3[nH]cnc3n2)cc1 [Cdk2 Inhibitor IV, NU6140] | -9.76 | -12.1 | -6.34 | 80.5 | 44.3
27 | O=C(Nc1ccc(-c2cn[nH]c2)cc1)C1COc2ccccc2O1 (stereo not given) [Rho Kinase Inhibitor V] | -9.35 | 14.6 | -8.88 | 7.12 | -3.09
28 | COc1ccc(Cl)cc1NC(=O)Nc1cc(C)nc2ccccc12 [IGF-1R Inhibitor II] | -4.34 | -99 | -3.14 | -1.23 | -44.3
